The record followed here is PMC5700166.

This assay has as its target T1, GST-Dm-Relish (Drosophila melanogaster, UniProt Q94527 99-473).
T1 sequence: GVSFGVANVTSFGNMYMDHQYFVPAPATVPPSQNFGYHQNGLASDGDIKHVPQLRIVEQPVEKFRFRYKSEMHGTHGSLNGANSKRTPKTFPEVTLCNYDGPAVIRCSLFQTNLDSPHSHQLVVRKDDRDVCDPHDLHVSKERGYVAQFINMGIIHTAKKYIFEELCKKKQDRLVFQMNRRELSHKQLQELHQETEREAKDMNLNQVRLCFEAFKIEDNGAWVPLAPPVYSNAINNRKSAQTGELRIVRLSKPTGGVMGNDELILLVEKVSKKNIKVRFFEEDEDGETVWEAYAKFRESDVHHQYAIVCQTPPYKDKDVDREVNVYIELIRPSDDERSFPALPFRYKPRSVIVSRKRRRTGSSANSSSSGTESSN
The assay is described as follows: protein-binding microarray (PBM); PBM: ~300 nM protein, 6 mM HEPES pH 7.8, 80 mM KCl, 0.5 mM EDTA, 0.5 mM EGTA, 6% glycerol, 35 ng/ul poly-dIdC, 1% milk, 1 h, room temperature; Ap Aiptasia and Nv Nematostella (sea anemones) / Co Capsaspora / Aq Amphimedon (sponge) / Dm Drosophila / Hu human; RHD is the Rel homology domain; high values mean tight binding. The settings on record: dsDNA, one strand shown.
For “CCGATTAACATCAGGGGGTATACTGATGTTAATCGGGTCTTGATTCGCTTGACGCTGCTG”, the binding signal is 6.38 z-score.
The sequence “CCGATTAACATCAGGGTAAAACCTGATGTTAATCGGGTCTTGATTCGCTTGACGCTGCTG” had a binding signal of 3.45 z-score.
Turning to “CCGATTAACATCAGAAGTTTCCCTGATGTTAATCGGGTCTTGATTCGCTTGACGCTGCTG”, the binding signal turned out to be 3.08 z-score.
“CCGATTAACATCAGGATCTTCCCTGATGTTAATCGGGTCTTGATTCGCTTGACGCTGCTG” gave a binding signal of 1.53 z-score.
As for “CCGATTAACATCAGGGAGCCCCCTGATGTTAATCGGGTCTTGATTCGCTTGACGCTGCTG”, the binding signal was 9.12 z-score.
Next, “CCGATTAACATCAAAGTGTCCCCTGATGTTAATCGGGTCTTGATTCGCTTGACGCTGCTG”: 1.98 z-score; “CCGATTAACATCACGTAAACCCCTGATGTTAATCGGGTCTTGATTCGCTTGACGCTGCTG”: 6.43 z-score; “CCGATTAACATCAGAAATCCCGCTGATGTTAATCGGGTCTTGATTCGCTTGACGCTGCTG”: 4.94 z-score.
“CCGATTAACATCATCCCCGTGTCTGATGTTAATCGGGTCTTGATTCGCTTGACGCTGCTG” came in with a binding signal of 2.12 z-score.
Regarding “CCGATTAACATCAGAATAACCCCTGATGTTAATCGGGTCTTGATTCGCTTGACGCTGCTG”, the binding signal stood at 3.29 z-score.
On to “CCGATTAACATCAGGGGTTTCCATGATGTTAATCGGGTCTTGATTCGCTTGACGCTGCTG”, for which the binding signal is 8.15 z-score.
In turn, “CCGATTAACATCAGGGGAAGGAATGATGTTAATCGGGTCTTGATTCGCTTGACGCTGCTG” gave a binding signal of 3.59 z-score.
“CCGATTAACATCACGGGTTTCCCTGATGTTAATCGGGTCTTGATTCGCTTGACGCTGCTG”: the binding signal was found to be 7.38 z-score.
On to “CCGATTAACATCAGGGATTTCCATGATGTTAATCGGGTCTTGATTCGCTTGACGCTGCTG”, for which the binding signal amounted to 7.94 z-score.
“CCGATTAACATCAACCACCCCCTTGATGTTAATCGGGTCTTGATTCGCTTGACGCTGCTG” had a binding signal of 2.48 z-score.
“CCGATTAACATCACTGTTTTCCCTGATGTTAATCGGGTCTTGATTCGCTTGACGCTGCTG” gave a binding signal of 1.62 z-score.
“CCGATTAACATCAGGGAAACCCATGATGTTAATCGGGTCTTGATTCGCTTGACGCTGCTG” displayed a binding signal of 8.17 z-score.
The sequence “CCGATTAACATCAGATATTTCCCTGATGTTAATCGGGTCTTGATTCGCTTGACGCTGCTG” gave a binding signal of 2.31 z-score.
“CCGATTAACATCAGGGCCCCCCCTGATGTTAATCGGGTCTTGATTCGCTTGACGCTGCTG”: the binding signal was 6.49 z-score.
As to “CCGATTAACATCAGGATATTCCCTGATGTTAATCGGGTCTTGATTCGCTTGACGCTGCTG”, the binding signal was 3.37 z-score.
For the sequence “CCGATTAACATCAGGGATACCCCTGATGTTAATCGGGTCTTGATTCGCTTGACGCTGCTG”, the binding signal was found to be 7.22 z-score.
To “CCGATTAACATCAATTTTTCCCATGATGTTAATCGGGTCTTGATTCGCTTGACGCTGCTG” belongs 1.64 z-score.
Take “CCGATTAACATCACAAAACTCCCTGATGTTAATCGGGTCTTGATTCGCTTGACGCTGCTG”: the binding signal stood at 5.41 z-score.
To “CCGATTAACATCAAACCCCCCCGTGATGTTAATCGGGTCTTGATTCGCTTGACGCTGCTG” belongs 7 z-score.
Regarding “CCGATTAACATCAACGCCCCCCCTGATGTTAATCGGGTCTTGATTCGCTTGACGCTGCTG”, the binding signal is 4.35 z-score.
“CCGATTAACATCAGGGGGGGTACTGATGTTAATCGGGTCTTGATTCGCTTGACGCTGCTG” displayed a binding signal of 5.04 z-score.
“CCGATTAACATCACACCCCCCCCTGATGTTAATCGGGTCTTGATTCGCTTGACGCTGCTG” yielded a binding signal of 4.99 z-score.
In turn, “CCGATTAACATCAAATCACCCCCTGATGTTAATCGGGTCTTGATTCGCTTGACGCTGCTG” yielded a binding signal of 4.37 z-score.
“CCGATTAACATCAAGGATTCCCGTGATGTTAATCGGGTCTTGATTCGCTTGACGCTGCTG” registered a binding signal of 6.9 z-score.
To “CCGATTAACATCAGGGGGACAAATGATGTTAATCGGGTCTTGATTCGCTTGACGCTGCTG” belongs 2.64 z-score.
“CCGATTAACATCACGTCCCCCCCTGATGTTAATCGGGTCTTGATTCGCTTGACGCTGCTG” gave a binding signal of 4.38 z-score.
In turn, “CCGATTAACATCACGTGTTTCCCTGATGTTAATCGGGTCTTGATTCGCTTGACGCTGCTG” had a binding signal of 3.51 z-score.
Turning to “CCGATTAACATCAGGGGGTGTAATGATGTTAATCGGGTCTTGATTCGCTTGACGCTGCTG”, the binding signal is 3.25 z-score.
“CCGATTAACATCAGGCGATTCCCTGATGTTAATCGGGTCTTGATTCGCTTGACGCTGCTG”: the binding signal was 2.34 z-score.
In turn, “CCGATTAACATCACGGGACTCCCTGATGTTAATCGGGTCTTGATTCGCTTGACGCTGCTG” yielded a binding signal of 8.72 z-score.
To “CCGATTAACATCAGGGAAAGAAATGATGTTAATCGGGTCTTGATTCGCTTGACGCTGCTG” belongs 1.72 z-score.
